Assay results: PubChem BioAssay AID2782 (National Center for Advancing Translational Sciences (NCATS), 2010)
Inconclusive results are not listed. Where a call stands in place of a potency, no number is given. Active and inactive are the calls of the source. Calls come from the whole dose curve; as a rule, active = well fitted inhibition curve with a large enough effect in the polarisation, with a control signal flat (not every such curve was filed as active); inconclusive = small, poorly fitted or top-dose-only effect, or effect the other way, or a change in a side signal; inactive = no such curve, though single readings can be large or run the other way; the % refers to the polarisation.

Experiment: Confirmation of Inhibitors Targeting the Menin-MLL Interaction in MLL Related Leukemias: Competition With Texas Red Labeled MLL-derived Mutant Peptide
Conditions: fluorescence polarization, Texas Red MLL peptide displacement; series mostly up to 94.6 µM
Outline: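 FP competition using menin at 200 nM with Texas Red-labeled mutant MLL peptide (50 nM) plus fluorescein MLL-w.t. peptide (25 nM) in 50 mM Tris-HCl pH 7.5, 50 mM NaCl, 1 mM DTT, 0.05% BSA; compound added, 1 hr ambient; polarization read per label.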
Potency is the fitted concentration of half-maximal effect.

Row | SMILES | Potency
1 | CCCC(=O)Nc1cccc(NC(=O)c2ccc([N+](=O)[O-])cc2Cl)c1 | inactive
2 | Cc1ccc(S(=O)(=O)c2cc(OC(=O)c3ccco3)ccc2OC(=O)c2ccco2)cc1 | inactive
3 | N#Cc1ccc(Cl)cc1NC(=O)CNCc1cccs1 | inactive
4 | O=C(CC(Sc1ccc(Br)cc1)C(=O)O)c1ccc(F)cc1 (configuration not stated) | inactive
5 | CCCn1c(=O)c(C(=O)Nc2ccccc2C(=O)OCC)c(O)c2ccccc21 | inactive
6 | O=C(C1CCCN(Cc2cccc(Cl)c2)C1)N1CCCCC1 (configuration not stated) | inactive
7 | Cc1cc(C)c2c(=O)cc(C(=O)NCc3ccccc3)oc2c1 | inactive
8 | Cn1c(=O)n(C)c2cc3[nH]cnc3cc21 | inactive
9 | O=[N+]([O-])CC(c1ccccc1)P(=O)(c1ccccc1)c1ccccc1 (configuration not stated) | inactive
10 | OC(c1ccccn1)(c1ccccn1)c1ccccn1 | inactive
11 | CCn1cnc2c1c(=O)n(CC(=O)O)c(=O)n2Cc1ccccc1 | inactive
12 | CC(CC(=O)Nc1nc2ccccc2[nH]1)n1ccnc1 (configuration not stated) | inactive
13 | CCCN(CCC)CCCNC(=O)c1cc2c(=O)[nH]c3ccccc3c2s1 | inactive
14 | COc1ccc(C)cc1N(C(=O)c1snc(C(N)=O)c1N)C(C(=O)NC1CCCC1)c1ccc(F)cc1 (configuration not stated) | inactive
15 | O=C(Nc1ccc2c(c1)OCO2)c1ccccc1 | inactive
16 | COc1ccc(N(C(=O)c2ccncc2)S(=O)(=O)c2ccc(Cl)cc2)cc1 | inactive

Row | SMILES | Potency
17 | CC1(C)CN=C(N2CCN(c3ncnc4sc5c(c34)CCCC5)CC2)S1 | 14.2 µM (active)
18 | CC(=O)Nc1ccc(-c2cc3ccccc3o2)cc1 | inactive
19 | COc1ccc(CC(=O)Nc2ccc(-c3nnc(-c4ccccc4)o3)cc2)cc1 | inactive
20 | Cc1ccc(C(=O)Sc2cccccc2=O)cc1 | inactive
21 | CCc1ccc(CNC(=O)CCS(=O)(=O)Cc2ccccc2F)cc1 | inactive
22 | CCOC(=O)c1cnc2ccc(OCC)cc2c1N1CCN(C)CC1 | 31.7 µM (active)
23 | Cn1ncc2c(N3CCCCC3)nc(NCCCO)nc21 | inactive
24 | COc1cc(OC)c2ccc(=O)oc2c1C(CCN1CCOCC1)c1ccc(N(C)C)cc1 (configuration not stated) | inactive
25 | COc1ccc(OCCCn2ccnc2)cc1 | inactive
26 | CN1CCN(CC(=O)Nc2ccc(S(=O)(=O)N(C)C)cc2)CC1 | inactive
27 | COc1ccc(Cn2nnnc2C(c2ccc3ncccc3c2)N2CCN(C3CCCCC3)CC2)cc1 (configuration not stated) | 89.1 µM (active)
28 | CCOC(=O)c1cnc2ccc(OC)cc2c1Nc1ccc(N2CCN(C)CC2)cc1 | 141 µM (active)
29 | O=C(N1CCOCC1)N1CCN(S(=O)(=O)c2ccc(Cl)cc2)CC1 | inactive
30 | N=C1c2ccccc2CN1c1ccc(N2CCOCC2)c(S(=O)(=O)Nc2ccc(Cl)cc2)c1 | 141 µM (active)
31 | CCN1C(=O)c2ccccc2S(=O)(=O)c2ccc(C(=O)NCCCN(CC(C)C)CC(C)C)cc21 | inactive
32 | Cc1nn(-c2ccccc2)c2nc(N)c(C(N)=O)cc12 | inactive
